{"source": "the supplement of paper PMC6555819"}
{"tested_on": "RARb homodimer (NR concentration 270 nM)", "assay": "PBM binding z-score (relative to random genomic background probes); higher = stronger binding; sequences stand for … in GC…GCGATTGACAGCGTAGAATGAAGG", "outline": "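Custom Agilent 4×180K protein-binding microarrays carried double-stranded probes, each with a 34-nt variable region. These regions held direct-repeat seeds, single-nucleotide variants, half-site ablations and random human genomic background sequences. Ligand-free nuclear receptor dimers were incubated on the arrays for 1 h, antibodies against each partner (one per run) detected binding, and scanned fluorescence was regression-normalized. Binding z-scores take the random background probes as reference.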"}
{"sequence": "AGAATGAGGTTATACGTAGATCATGGAAGAAAGT", "PBM binding z-score": 1.02}
{"sequence": "ACTCGGAGGACAAAGGTCCGAGCTACGCCAGTGA", "PBM binding z-score": 0.57}
{"sequence": "TGAATGAGGTTGTAAGATCAGGGAACGTTGCAAA", "PBM binding z-score": -0.435}
{"sequence": "TCTTGTAGATCAACAGGAGGTTTAGAAAGATCGA", "PBM binding z-score": -0.821}
{"sequence": "CAAACTAGTTCACGAAAGGTCAAAGTCGAATGAC", "PBM binding z-score": 5.1}
{"sequence": "GCTCGGAGAACAAGGTCAGAGCTTTGTCCGTAGA", "PBM binding z-score": 2.36}
{"sequence": "TTACCAAGCTGAAGGTCGTTGATCCCTCTGTAGA", "PBM binding z-score": 0.756}
{"sequence": "ACTAGTTGGTCAGCTGAGGTCACACATAATTCGG", "PBM binding z-score": 4.45}
{"sequence": "TCTAGCAGGCCAGAGGGTCTCTCAAGAGGTACGG", "PBM binding z-score": -0.406}
{"sequence": "AGAACGAAGGCACGCTGAGTTGATAGCAGAGTAG", "PBM binding z-score": -0.785}
{"sequence": "ACTATTAGTTGACTTAGGGCAACCTATACGACGC", "PBM binding z-score": 0.929}
{"sequence": "GGAACGAGGGCATACGAGTTGATAGCATGGCGAT", "PBM binding z-score": 0.493}
{"sequence": "AGAATGAGGTTACCAAAGATCAGGCAAACGCTTG", "PBM binding z-score": 0.854}
{"sequence": "GGAGCGAGGGCAAAGTTGATAGCATCTGTCGACG", "PBM binding z-score": 0.881}
{"sequence": "TTACCAAGGTGAGCTGAGGTCGTTGGTCCAACTC", "PBM binding z-score": 1.6}
{"sequence": "TCTTGTAGATCAGCAGGTTAAGAATGCTGGCCAA", "PBM binding z-score": 0.138}
{"sequence": "CCGACTTGGGCAAGGTTACCATAACGCACAGCCA", "PBM binding z-score": 0.919}
{"sequence": "CTCGAAAGGTCGCTTGAGGTGAGTATACGGATAA", "PBM binding z-score": 2.86}
{"sequence": "TCTTGTAAATCAAGCAGGTTAAGAAAGCCTGAGT", "PBM binding z-score": 0.102}
{"sequence": "TCTCGGAGGACACGAAGGTGAGAGCTTTCCAGAG", "PBM binding z-score": 1.24}
{"sequence": "CCTACAGGGCCAAAAAGGTCATTGATGCCGATAA", "PBM binding z-score": 4.52}
{"sequence": "AGAATGAGGTTATACGTAGAGCAGGGAAGAAAGT", "PBM binding z-score": 0.854}
{"sequence": "GGAACGAGGGCATTCGAGTTGATAGCCTGGCGAT", "PBM binding z-score": 0.74}
{"sequence": "CCTGCTAGGTCAATTGTCAGCTAAAGCAGCTCGC", "PBM binding z-score": 2.38}
{"sequence": "ATCTCTAGGTAGAAGTTCAGTGAATCCCGAGGAT", "PBM binding z-score": 1.2}
{"sequence": "TCGAGTAGGTTAGGGGCATTCACAATGGCGTCGA", "PBM binding z-score": 0.776}
{"sequence": "TCATATAGGTTATACAGGTGAAAGTCGGCATCTA", "PBM binding z-score": 1.48}
{"sequence": "ACAGACAGGTGATGAAGGTAACTCACGCTATCAT", "PBM binding z-score": 0.275}
{"sequence": "CCTACTGGGCCCAAGGTCATTGATTCCAATGCTC", "PBM binding z-score": 3.52}
{"sequence": "ACAGACAGGTGATGAAGGTAATTCAGGCTATCAT", "PBM binding z-score": -0.0158}
{"sequence": "AGAACGAGGGCACGCTGACTTGATAGCAGAGTAG", "PBM binding z-score": 1.15}
{"sequence": "ATATCTAGGTAAAGATAGTTCAGTGAATGCAAAT", "PBM binding z-score": 0.985}
{"sequence": "GCTGCAAGGTCAGGTTGGTCAGCTAACGGGTACG", "PBM binding z-score": 3.9}
{"sequence": "GTACCAAGGTGAATAGGTCGTTGTTGAGTAGGCG", "PBM binding z-score": 1.89}
{"sequence": "TAGCTTAGGTCAGATCGGGCCAGTATACGCTATA", "PBM binding z-score": 2.23}
{"sequence": "GATACAGGGTCAGCTAGAGGCCGGAGTATGGAAA", "PBM binding z-score": 3.18}
{"sequence": "ATCTCTAGTTAAGACTCAGTTCAGTGAAGAACGC", "PBM binding z-score": 0.624}
{"sequence": "GCTAGCAGGCCATTCGGGTCACTCAATGACGGGC", "PBM binding z-score": 2.3}
{"sequence": "AGCTCTAGGTAACCAAGTTCAGTGAATGCCGAAC", "PBM binding z-score": 1.25}
